Results filed as inconclusive are left out. Active and inactive are the calls of the source. Calls come from the whole dose curve; as a rule, active = well fitted curve in either direction with a large enough effect (not every such curve was filed as active); inconclusive = small, poorly fitted or top-dose-only effect, or another doubt; inactive = flat fitted curve, though single readings scatter.
Assay: AP1 Signaling Pathway (AID 357)
Conditions: ME-180 (cervical carcinoma) AP-1-bla reporter, EGF-induced, beta-lactamase ratio, 5 h; at 7.69 µM (top of the series) unless noted
In short: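 Read-out was the 460nm/530nm emission ratio (excitation 405nm) after CCF4 loading for 2.5 hours at room temperature. Cells carried an AP-1-driven beta-lactamase reporter, were stimulated with EC50 EGF plus compound for 5 hours, and AC50 values came from titrations.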
% is set by controls: 0 for no effect and ±100 for the full control effect.

Row | SMILES | activity change, negative = inhibition
1 | CN(C)Cc1ccccc1-c1ccc2ncnc(N(C)C)c2c1 | -1.59% (inactive)
2 | COc1ccc2[nH]cc(CCNc3ncncc3-c3ccccc3C(F)(F)F)c2c1 | 3.8% (inactive)
3 | COc1ccccc1CNc1nc(-c2cccc(NS(C)(=O)=O)c2)nc2ccccc12 | -13.2% (inactive)
4 | COc1cccc(Cn2c(=O)cnc3cnc(N(C)C)nc32)c1 | -10.4% (inactive)
5 | CNc1ncncc1-c1ccccc1CN(C)C | 7.24% (inactive)
6 | c1ccc2c(NCCN3CCOCC3)nc(-c3ccc4c(c3)OCO4)nc2c1 | -11.7% (inactive)
7 | CN1CCN(c2nc(-c3ccoc3)nc3ccccc23)CC1 | 6.84% (inactive)
8 | CN(C)c1nc(-c2cccc(NS(C)(=O)=O)c2)nc2ccccc12 | 11.2% (inactive)
9 | CN1CCN(c2nc(-c3cccnc3)nc3ccccc23)CC1 | 5.32% (inactive)
10 | O=c1cnc2cnc(N3CCOCC3)nc2n1Cc1cccs1 | -3.18% (inactive)
11 | COc1ccccc1CNc1ncncc1-c1ccccc1C(F)(F)F | -7.72% (inactive)
12 | COc1ncc2nc(-c3cccs3)c(=O)n(CCC#N)c2n1 | 10.4% (inactive)
13 | COc1ccccc1-c1nccc(N2CCN(C)CC2)n1 | 15.6% (inactive)
14 | Cc1nc2cnc(N3CCOCC3)nc2n(CCc2ccccc2)c1=O | 3.7% (inactive)
15 | c1ccc2c(NCCN3CCOCC3)nc(-c3ccoc3)nc2c1 | 1.61% (inactive)

From PubChem BioAssay (NCATS)
